This is an account of results in PubChem BioAssay (NCI).

About 83,000 compounds went through this panel and 20% of them were active in at least one assay; those are over-represented in the sample as a whole.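 Results are percent growth after 48 hours of single-concentration exposure. 100 means growth as in untreated cells, lower positive values show inhibition; negative values down to -100 show cell death.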 Values without a mark were called inactive. The source made the active and inactive calls. How the source made its calls: active means growth percent below 10; inactive means the rest.

Some test systems named below: HCT-15 colon; HT29 colon; SNB-75 CNS; SNB-19 CNS; U251 CNS; PC-3 prostate; SK-MEL-5 melanoma; UACC-62 melanoma; LOX IMVI melanoma; SK-MEL-28 melanoma; SK-MEL-2 melanoma; EKVX NSCLC; SN12C renal; UO-31 renal; TK-10 renal; ACHN renal; CAKI-1 renal; A498 renal; CCRF-CEM leukemia; MOLT-4 leukemia.
Holding throughout (assay): NCI-60 one-dose screen, 48 h (100 = growth as untreated, 0 = no growth, -100 = all killed)
Details in all cases: 10 µM unless noted

As for `COc1ccc(NC(=O)c2ccc(NC3=C(c4ccc(Cl)cc4)C(=O)NC3=O)cc2)cc1`, the growth is 75.1% in the assay on HCT-15 colon; 66.7% in the assay with HT29 colon; 85.7% in the assay on SNB-75 CNS; 91.8% in the assay on SNB-19 CNS; 82.3% in the assay with U251 CNS; 64.3% in the assay on PC-3 prostate. The growth is 80.8% in the assay with SK-MEL-5 melanoma; 81.6% in the assay with UACC-62 melanoma; 87.7% with LOX IMVI melanoma; 101% in the assay with SK-MEL-28 melanoma; 70.4% in the assay with SK-MEL-2 melanoma; 84.7% with EKVX NSCLC. The growth in the assay with SN12C renal is 88.6%; with UO-31 renal, 64.6%; in the assay with TK-10 renal, 82.8%; with ACHN renal, 85.9%; in the assay on CAKI-1 renal it was 83.9%; with A498 renal, 87.5%. In addition, the growth in the assay on CCRF-CEM leukemia was 85.1%; with MOLT-4 leukemia it was 52.6%.

Consider `O=C(Cn1cc(CSc2nc3ccccc3o2)nn1)Nc1ccc([N+](=O)[O-])cc1`, for which the growth is 106% with HCT-15 colon; 93.9% with HT29 colon; 79.4% in the assay on SNB-75 CNS; 96.3% in the assay on SNB-19 CNS; 97.9% in the assay on U251 CNS; 92% in the assay on PC-3 prostate. Besides, the growth is 99.1% in the assay with SK-MEL-5 melanoma; 68.5% with UACC-62 melanoma; 94.5% in the assay with LOX IMVI melanoma; 105% with SK-MEL-28 melanoma; 106% in the assay on SK-MEL-2 melanoma; 104% in the assay on EKVX NSCLC. Besides, the growth in the assay with SN12C renal is 102%; in the assay on UO-31 renal, 78.8%; in the assay on TK-10 renal, 104%; in the assay with ACHN renal, 95.2%; in the assay on CAKI-1 renal it was 82%; in the assay on A498 renal it was 101%. Moreover, the growth with CCRF-CEM leukemia was 105%; in the assay on MOLT-4 leukemia, 94.1%.

Take `O=C(OCC(O)(CO)C(=O)NC12CC3CC(CC(C3)C1)C2)c1ccc(Cl)cc1` (stereo not given): the growth is 104% in the assay with HCT-15 colon; 94.8% in the assay on HT29 colon; 97.6% in the assay with SNB-75 CNS; 96.2% with SNB-19 CNS; 93.5% in the assay with U251 CNS; 93.7% in the assay on PC-3 prostate. Further, the growth with SK-MEL-5 melanoma is 101%; in the assay with UACC-62 melanoma, 97.4%; in the assay on LOX IMVI melanoma, 95.2%; with SK-MEL-28 melanoma, 113%; with SK-MEL-2 melanoma it was 86.3%; with EKVX NSCLC, 103%. Also, the growth in the assay with SN12C renal was 100%; in the assay with UO-31 renal it was 82.6%; in the assay with TK-10 renal, 85.3%; in the assay on ACHN renal it was 102%; with CAKI-1 renal, 99%; in the assay on A498 renal, 102%. Also, the growth was 87.8% in the assay on CCRF-CEM leukemia and 83.8% with MOLT-4 leukemia.

Take `C=C(C)[C@@H]1CC[C@]2(C(=O)NC(C)=O)CC[C@]3(C)[C@H](CC[C@@H]4[C@@]5(C)CCCNC(C)(C)[C@@H]5CC[C@]43C)[C@@H]12`: the growth with HCT-15 colon is -33.2% (active); in the assay with HT29 colon, -5.24% (active); with SNB-75 CNS, 52%; in the assay with SNB-19 CNS, 58.3%; in the assay with U251 CNS, -41.6% (active); in the assay with PC-3 prostate, 27.4%. Further, the growth in the assay with SK-MEL-5 melanoma was -94.5% (active); with UACC-62 melanoma, 81.6%; with LOX IMVI melanoma, -81.8% (active); with SK-MEL-28 melanoma it was -88.4% (active); in the assay with SK-MEL-2 melanoma, -34.6% (active); with EKVX NSCLC it was 68.8%. Besides, the growth in the assay on SN12C renal was 22.2%; in the assay on UO-31 renal, 49.7%; with TK-10 renal it was 10.6%; in the assay with ACHN renal it was -30.1% (active); with CAKI-1 renal, 71.8%; in the assay on A498 renal, 88.6%. Moreover, the growth with CCRF-CEM leukemia was 1.24% (active); in the assay on MOLT-4 leukemia it was -13.1% (active).

As to `COc1cc2c(cc1OC)CC[N+](CCC[N+](C)(C)C)=C2`, the growth in the assay on HCT-15 colon was 101%; with HT29 colon, 88.5%; with SNB-75 CNS it was 80.2%; with SNB-19 CNS it was 110%; with U251 CNS, 98.9%; in the assay on PC-3 prostate, 83.9%. The growth with SK-MEL-5 melanoma is 104%; with UACC-62 melanoma, 110%; with LOX IMVI melanoma it was 99.3%; with SK-MEL-28 melanoma it was 98.7%; with SK-MEL-2 melanoma, 88.9%; in the assay on EKVX NSCLC, 100%. The growth is 98% in the assay with SN12C renal; 91.1% with UO-31 renal; 80.5% in the assay with TK-10 renal; 104% in the assay with ACHN renal; 96.3% in the assay on CAKI-1 renal; 104% with A498 renal. Moreover, the growth in the assay with CCRF-CEM leukemia was 97.9%; in the assay with MOLT-4 leukemia, 91.6%.

As to `CCN(CC)CCOc1ccc(/C(=C(\C)Cc2ccc(OC)cc2)c2ccc(O)cc2)cc1`, the growth was 5.11% (active) in the assay on HCT-15 colon; -70.5% (active) in the assay with HT29 colon; 25.1% with SNB-75 CNS; 26.6% in the assay with SNB-19 CNS; -30.3% (active) in the assay on U251 CNS; 15.2% with PC-3 prostate. Besides, the growth is -96.4% (active) in the assay on SK-MEL-5 melanoma; -70.7% (active) in the assay on UACC-62 melanoma; -64.9% (active) in the assay with LOX IMVI melanoma; -71% (active) in the assay on SK-MEL-28 melanoma; -45.7% (active) in the assay with SK-MEL-2 melanoma; 66.5% in the assay on EKVX NSCLC. Further, the growth in the assay on SN12C renal is 54.9%; with UO-31 renal, -34.2% (active); in the assay with TK-10 renal it was 35.8%; in the assay with ACHN renal, 18.9%; in the assay with CAKI-1 renal, -21.3% (active); with A498 renal, 92.9%. The growth with CCRF-CEM leukemia was -3.51% (active); in the assay on MOLT-4 leukemia, -9% (active).

Regarding `COc1ccc(-c2ccc(-c3ccc(C(=N)N)nc3)s2)cc1`, the growth in the assay on HCT-15 colon was -77% (active); in the assay on HT29 colon it was -43.1% (active); in the assay on SNB-75 CNS it was 116%; in the assay with SNB-19 CNS, 4.32% (active); in the assay with U251 CNS, -51.9% (active); in the assay with PC-3 prostate, -37.4% (active). Further, the growth in the assay on SK-MEL-5 melanoma was 70.8%; in the assay with UACC-62 melanoma it was -94.2% (active); with LOX IMVI melanoma it was -89% (active); in the assay on SK-MEL-28 melanoma, 93.8%; in the assay with SK-MEL-2 melanoma, 88.3%; in the assay on EKVX NSCLC, 38.8%. For the same compound, the growth in the assay with SN12C renal is -78.9% (active); in the assay on UO-31 renal, -96.8% (active); with TK-10 renal, -65.8% (active); in the assay with ACHN renal it was -100% (active); with CAKI-1 renal, -92.3% (active); in the assay on A498 renal it was 94.3%. The results for the growth in the assay on CCRF-CEM leukemia and in the assay with MOLT-4 leukemia were -43.4% (active) and -53.7% (active), respectively.

As for `CCCCCCCCCCCCCCCCCCOc1ccccc1CC(=O)OCC[N+]1(C)CCCCC1`, the growth is 86.3% in the assay on HCT-15 colon; 31.7% in the assay on HT29 colon; 46.3% in the assay on SNB-75 CNS; 50.6% in the assay with SNB-19 CNS; 36.9% with U251 CNS; 3.03% (active) in the assay on PC-3 prostate. The growth with SK-MEL-5 melanoma is -2.94% (active); in the assay with UACC-62 melanoma it was 33.8%; in the assay with LOX IMVI melanoma it was 1.71% (active); in the assay with SK-MEL-28 melanoma it was 62.5%; in the assay on SK-MEL-2 melanoma, 80.3%; in the assay with EKVX NSCLC it was 63.1%. The growth with SN12C renal is 24.2%; in the assay on UO-31 renal, 73.8%; with TK-10 renal, 66.2%; in the assay on ACHN renal, 94.7%; with CAKI-1 renal, 65.5%; with A498 renal, 83.3%. The growth with CCRF-CEM leukemia is 6.32% (active); in the assay on MOLT-4 leukemia it was 6.43% (active).
